For 36 compounds, growth results are on record in PubChem BioAssay (NCI).

Molecules are shown by their SMILES. The panel holds about 83,000 compounds, 20% with a hit somewhere; the sample as a whole holds those more often.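 For each line, cells grew in 96-well plates with the test compound present at a single concentration for 48 hours.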 Active and inactive are the calls of the source. How the source made its calls: active means growth percent below 10; inactive means the rest.

One experiment relates to SF-539 CNS. Put plainly: NCI-60 one-dose screen, 48 h (100 = growth as untreated, 0 = no growth, -100 = all killed). The settings on record: 10 µM.
Take `CCOC(=O)N/N=C/c1ccc(OC)c(OC)c1`: the growth was 112% (inactive).
Still for that read-out and setting: with `COc1cc(-c2nn(-c3cccc(NC(=O)NCCNC(=O)c4ccccc4)c3)cc2-c2ccncc2)ccc1Cl` the figure was -12.9% (active).
Still for that read-out and setting: with `CCOC(=O)c1cc(C(=O)c2cc(OC)c(OC)c(OC)c2)n2ncc3ccccc3c12` the figure was 86.7% (inactive).
On to `NC1=CC(=O)C(=O)c2cccnc21`, for which the growth was 101% (inactive).
The same measure, in the same setting: then `COc1ccc(Cl)cc1Nc1nc(C(F)(F)F)ccc1C(=O)N/N=C/c1cc(OC)c(OC)c(OC)c1`, with 17.1% (inactive); and `COc1ccc(C(c2ccc(OCCN(C)C)cc2)c2cc3ccccc3c3ccccc23)cc1` (stereo not drawn), with 66.9% (inactive).
Turning to `COc1cc(C(=O)/C=C/c2c[nH]c3ccccc23)cc(OC)c1OC`, the growth is -1.84% (active).
The same measure, in the same setting: with `CC(C)(C)OC(=O)CC(S(=O)(=O)c1ccccc1)S(=O)(=O)c1ccccc1` the figure was 107% (inactive).
Same read-out and setting: with `CC(C)(C)OC(=O)CN1CCc2c(sc3ncnc(N/N=C/c4cccc5ccccc45)c23)C1` the figure was 24.3% (inactive).

Another experiment has as its system UACC-257 melanoma. The description is as above. The settings on record: 10 µM.
Take `CCOC(=O)c1cc(C(=O)c2ccc(Cl)cc2)n2ccc(-c3cc[n+](CC(=O)c4ccc(OC)cc4)cc3)cc12`: the growth is 101% (inactive).
`CC(CN(C)C)Oc1ccc(OC(C)CN(C)C)c2c1C(=O)c1ccccc1C2=O` (stereo not drawn): the growth is 72.8% (inactive).
The same measure, in the same setting: with `N#Cc1c(-c2ccc(Cl)cc2)n(O)c2ccccc12` the figure was 47.4% (inactive).
The same measure, in the same setting: with `C=CCN(CC=C)C(=O)[C@H](CC)[C@@H]1CC[C@@H](C)[C@@H]([C@H](C)[C@@H](O)[C@@H](C)C(=O)[C@H](CC)C2O[C@]3(C=CC(=O)[C@]4(CC[C@@](C)([C@H]5CC[C@](O)(CC)[C@H](C)O5)O4)O3)[C@H](C)C[C@@H]2C)O1` (stereo partly drawn) the figure was 20.6% (inactive).
Still for that read-out and setting: with `COc1cc(C2C(C#N)=C(N)Oc3cc(O)ccc32)cc(OC)c1OC` (stereo not drawn) the figure was 64.2% (inactive); with `O=C(CI)OCC(COC(=O)CI)OC(=O)CI`, 76.5% (inactive).
Turning to `Cc1ccc(C(=O)C2C(=O)C3CCC2C3)cc1` (stereo not drawn), the growth was 94.1% (inactive).
Same read-out and setting: then `CCc1ccc(C2=NN(c3ccc(S(C)(=O)=O)cc3)C(=O)CC2)cc1`, with 59.1% (inactive).
Same read-out and setting: then `N#CC1=CC2CN(Cc3ccccc3)C1C1C(=O)N(c3ccccc3)C(=O)C21` (stereo not drawn), with 97.5% (inactive).
With `CN(C)CCCOc1ccccc1NC1=C(Cl)C(=O)C(Nc2ccccc2OCCCN(C)C)=C(Cl)C1=O`, the growth is -92.9% (active).
On the same count and under the same terms, then `CCOC(=O)c1cc(C(=O)c2cc(OC)c(OC)c(OC)c2)n2c1ccc1c3cccnc3ccc12`, with 73.4% (inactive); and `COc1cc2cc(Oc3ccc(NC(=O)c4ccccc4)cc3)c(C)nc2cc1OC`, with 95.2% (inactive).
Still for that read-out and setting: then `COC(=O)c1cc2oc(/C=C3/SC(=S)N(N)C3=O)cc2n1Cc1ccccc1`, with 49.6% (inactive); and `CC[C@@H](C(=O)[C@@H](C)[C@@H](O)[C@H](C)[C@@H]1O[C@@H]([C@@H](CC)C(=O)N(CC)CC)CC[C@@H]1C)C1O[C@]2(C=CC(=O)[C@]3(CC[C@@](C)([C@H]4CC[C@](O)(CC)[C@H](C)O4)O3)O2)[C@H](C)C[C@@H]1C` (stereo partly drawn), with 19.8% (inactive); and `Cc1ccc(N=Nc2ccccc2)cc1`, with 88% (inactive).
Same read-out and setting: with `COc1cc(-c2nn(-c3cccc(NC(=O)CCNc4ccc(N5CCOCC5)cc4)c3)cc2-c2ccncc2)ccc1Cl` the figure was 20.1% (inactive); with `O=c1oc2c(cc1-c1ccc(F)cc1)C(O)Oc1ccccc1-2` (stereo not drawn), 84.1% (inactive).
Regarding `CCOC(=O)c1cc(C(=O)c2cc(OC)c(OC)c(OC)c2)n2ccc(-c3cc[n+](CC(=O)c4cc(OC)c(OC)c(OC)c4)cc3)cc12`, the growth was 92.5% (inactive).
Consider `CC(CN(C)C)Oc1ccccc1NC1=C(Cl)C(=O)C(Nc2ccccc2OC(C)CN(C)C)=C(Cl)C1=O` (stereo not drawn), for which the growth is -91.8% (active).
The same measure, in the same setting: with `O=C(CCCSc1nc(-c2ccc(Cl)cc2)cc(-c2ccc(Cl)cc2)n1)NO` the figure was 13.2% (inactive); with `CC[C@@H]1NC(=O)[C@H]([C@H](O)[C@H](C)C/C=C/c2ccc(CN3C(=O)CCCC3=O)cc2)N(C)C(=O)[C@H](C(C)C)N(C)C(=O)[C@H](CC(C)C)N(C)C(=O)[C@H](CC(C)C)N(C)C(=O)[C@@H](C)NC(=O)[C@H](C)NC(=O)[C@H](CC(C)C)N(C)C(=O)[C@H](C(C)C)NC(=O)[C@H](CC(C)C)N(C)C(=O)CN(C)C1=O`, 20.8% (inactive); with `Cc1cc(C)nc(NS(=O)(=O)c2ccc(Nc3nc4nc(NCc5ccccc5)nc(-c5ccc(O)cc5)c4c(=O)[nH]3)cc2)n1`, 66.1% (inactive).
Same read-out and setting: then `Oc1ccc(/C=N/N=C2c3ccccc3-c3ccccc32)c(O)c1`, with 84.7% (inactive); and `CN1CCN(CC(=O)Nc2cccc(-n3cc(-c4ccncc4)c(-c4ccc(Cl)c(O)c4)n3)c2)CC1`, with 24.9% (inactive); and `CNS(=O)(=O)Oc1ccc(-c2ccc3occc3c2)cc1`, with 107% (inactive).
Same read-out and setting: with `Cc1n[nH]c(C)c1N=Nc1cccc2c1C(=O)c1ccccc1C2=O` the figure was 111% (inactive).
On to `Clc1ccc(C2=NN=C3C(Cc4ccccc4)=Nc4ccccc4N3C2)cc1`, for which the growth is 104% (inactive).
`CCOC(=O)N/N=C/c1ccc(OC)c(OC)c1`: the growth was 106% (inactive).
Still for that read-out and setting: with `COc1cc(-c2nn(-c3cccc(NC(=O)NCCNC(=O)c4ccccc4)c3)cc2-c2ccncc2)ccc1Cl` the figure was 17.1% (inactive).
The same measure, in the same setting: then `CCOC(=O)c1cc(C(=O)c2cc(OC)c(OC)c(OC)c2)n2ncc3ccccc3c12`, with 57.1% (inactive); and `NC1=CC(=O)C(=O)c2cccnc21`, with 64.4% (inactive).
Same read-out and setting: with `COc1ccc(Cl)cc1Nc1nc(C(F)(F)F)ccc1C(=O)N/N=C/c1cc(OC)c(OC)c(OC)c1` the figure was 54.8% (inactive); with `CC(C)(C)OC(=O)CC(S(=O)(=O)c1ccccc1)S(=O)(=O)c1ccccc1`, 91.9% (inactive); with `CC(C)(C)OC(=O)CN1CCc2c(sc3ncnc(N/N=C/c4cccc5ccccc45)c23)C1`, 38.8% (inactive).
